Laboratory results published in PubChem BioAssay AID1259325 (C. David Weaver Laboratory, Vanderbilt University, 2017).
About 30 (0.05%) of roughly 63,000 compounds were called active. The rule behind the calls is not given here. These entries were drawn from the full list.

These compounds were tested against G protein-activated inward rectifier potassium channel 2 (Homo sapiens) (UniProt P48051) (assay: activators of human GIRK2 potassium channels (AID 1259325)). Settings: HEK293-GIRK2 thallium flux, Thallos fluorescence, MPD.
Chain of G protein-activated inward rectifier potassium channel 2 (Homo sapiens) (P48051 whole entry, looked up): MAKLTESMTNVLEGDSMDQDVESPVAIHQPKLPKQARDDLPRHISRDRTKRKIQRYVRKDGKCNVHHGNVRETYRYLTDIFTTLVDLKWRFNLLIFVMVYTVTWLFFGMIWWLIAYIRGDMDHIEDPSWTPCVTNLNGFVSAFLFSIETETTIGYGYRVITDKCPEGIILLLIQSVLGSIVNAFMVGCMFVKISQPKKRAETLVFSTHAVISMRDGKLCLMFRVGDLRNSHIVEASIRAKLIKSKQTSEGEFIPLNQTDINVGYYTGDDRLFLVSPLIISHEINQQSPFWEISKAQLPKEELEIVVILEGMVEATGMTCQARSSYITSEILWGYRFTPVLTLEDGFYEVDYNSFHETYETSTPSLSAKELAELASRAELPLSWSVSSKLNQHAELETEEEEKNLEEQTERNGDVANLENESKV

Row | SMILES | outcome
1 | O=S(=O)(c1ccccc1F)N(CCc1cccs1)Cc1ccoc1 | inactive
2 | COc1ccc(Nc2c(C(=O)N3CCCCC3)cnc3nc(C)ccc23)cc1OC | inactive
3 | O=S(=O)(NCCC(O)c1ccoc1)c1ccc(F)c(Cl)c1 (centres undefined) | inactive
4 | COC(=O)c1ccc2c(=O)n(CCC(=O)NCCN3CCCc4ccccc43)c(=S)[nH]c2c1 | inactive
5 | Cc1nc2sc(C)c(C)n2c(=O)c1NC(=O)c1ccccc1C(F)(F)F | inactive
6 | COC(=O)Nc1nc2c(s1)CN(C(=O)c1cccc(C#N)c1)CC2 | inactive
7 | COc1cc(NC(=O)c2cnccn2)ccc1N1CCCC1=O | inactive
8 | Cc1nn(-c2ccccc2)c(C)c1N1CCN(S(=O)(=O)c2cccs2)CC1 | inactive
9 | Cn1cccc1C(=O)N1CCN(Cc2nncn2-c2ccccc2F)CC1 | inactive
10 | Cc1cn2c3c(=O)n(C/C=C/c4ccccc4)c(=O)n(C)c3nc2n1-c1ccccc1O | inactive
11 | CCCCN(C)C(=O)c1cc2c(=O)n3ccccc3nc2n1CCCOC | inactive
12 | COc1ccc(OC)c(S(=O)(=O)NCC(c2ccc(F)cc2)N2CCOCC2)c1 (centres undefined) | inactive
13 | CCOC(=O)c1cnn2ccc(NC(=O)c3cnn(-c4ccccc4)c3C)cc12 | inactive
14 | COc1ccc(C(O)CN2CCN(c3cccc(C)c3C)CC2)cc1 (centres undefined) | inactive
15 | Cc1cc(NC(=O)C2CCN(C(=O)C3(c4ccccc4)CCOCC3)CC2)no1 | inactive
16 | COc1cccc(C(=O)Oc2ccc(/C=C/c3ccccn3)cc2)c1 | inactive
17 | Nc1cc2cc(Br)ccc2cn1 | inactive

Row | SMILES | outcome
18 | COc1ncccc1C(=O)NCCn1nc(C2CC2)n(-c2ccccc2)c1=O | inactive
19 | CCc1cc2c(=O)n(Cc3ccco3)c(SCc3cc(=O)[nH][nH]3)nc2s1 | inactive
20 | Cc1cc(N2CCN(CCO)CC2)n2nc(C(F)(F)F)c(-c3ccc(Cl)cc3)c2n1 | inactive
21 | CCOc1ccc(N(C)S(=O)(=O)c2ccsc2C(=O)NCCC2=CCCCC2)cc1 | inactive
22 | CCC(=O)Nc1cc(-c2ccco2)nn1-c1nc2c(c(=O)[nH]1)CCC2 | inactive
23 | O=C(CCC(=O)N1CC(c2nc(-c3cccs3)no2)C1)c1ccccc1 | inactive
24 | Cc1ccc(Cl)c(-n2nnc(C(=O)Nc3ccccc3Cl)c2C)c1 | inactive
25 | O=C(NCC(=O)N1CCN(c2cc(-n3cccc3)ncn2)CC1)c1ccccc1 | inactive
26 | O=C(Nc1ccc2c(c1)OCO2)Nc1ccccc1NC(=O)c1ccccc1F | inactive
27 | O=S(=O)(NC1CCN(c2ccc(-c3ccccc3Cl)nn2)CC1)c1cccs1 | inactive
28 | O=C(CN1CCN(c2ccccc2F)C1=O)Nc1ccc(OC(F)(F)F)cc1 | inactive
29 | CCOC(=O)N1CCc2c(sc(NC(=O)c3ccc(C)c(C)c3)c2-c2nc3ccccc3s2)C1 | inactive
30 | Cc1nnc(NC(=O)C2CCN(c3ccc(-c4ccco4)nn3)CC2)s1 | inactive
31 | Cc1cc(-c2ccccc2)nc2cc(-c3nc(-c4cccs4)no3)nn12 | inactive
32 | CCCCCNC(=O)c1sc(-c2nnn(-c3ccc(F)cc3)c2C)nc1C | inactive
33 | Cc1ccc2[nH]c3c(=O)n(CC(=O)N4CCN(c5cccc(C(F)(F)F)c5)CC4)cnc3c2c1 | inactive
34 | COc1ccc(NCCN2N=C(C)C(C)n3c2nc2c3c(=O)n(C)c(=O)n2C)cc1 (centres undefined) | inactive
